Reference: PubChem BioAssay AID1159580 (chemical genetic matrix, 2015)
Where “and” joins values, the source holds several entries; their conditions need not be identical. Identical values can stand only once. The campaign covered roughly 5,500 compounds. About 2,000 (36%) were called active. Inconclusive results (about 18%) are left out. Rule as the data show it: active = normalized growth mostly below about 0.91 (no sharp cut-off); inconclusive = no clear call, values can overlap the other calls; inactive = mostly above about 0.92. This is one part of the list.

Assay: chemical genetic growth profiling, strain panel (AID 1159580);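 also: tested at 20 µM; growth read once vehicle control cultures reached saturation at 30 °C; 1 = growth at the plate median or of vehicle wells; lower values mean less growth of the strain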
Conditions: S. cerevisiae deletion strains, growth OD

Measured: normalized growth

N#Cc1c(Cl)cccc1Cl
inactive: locus YAL013W, strain DEP1, active compounds read low 1.01 | locus YAL021C, strain ccr4, active compounds read low 1.01 | locus YAL026C, strain drs2, active compounds read low 0.988 | locus YAL030W, strain snc1, active compounds read low 0.979 | locus YBL061C, strain skt5, active compounds read low 0.979 | locus YBR009C, strain hhf1, active compounds read low 0.959 | locus YBR021W, strain FUR4, active compounds read low 1.02 | locus YBR023C, strain chs3, active compounds read low 0.981 | locus YBR171W, strain sec66, active compounds read low 0.982 | locus YBR229C, strain ROT2, active compounds read low 1.01 | locus YBR231C, strain swc5, active compounds read low 0.98 | locus YBR279W, strain paf1, active compounds read low 0.983 | locus YCL011C, strain gbp2, active compounds read low 0.954 | locus YCL016C, strain dcc1, active compounds read low 0.983 | locus YCL029C, strain bik1, active compounds read low 1.01 | locus YCL069W, strain vba3, active compounds read low 0.98 | locus YCR088W, strain abp1, active compounds read low 0.985 | locus YDL005C, strain med2, active compounds read low 0.977 | locus YDL035C, strain GPR1, active compounds read low 1.01 | locus YDL040C, strain nat1, active compounds read low 0.991 | locus YDL074C, strain BRE1, active compounds read low 1.03 | locus YDL101C, strain DUN1, active compounds read low 1.01 | locus YDL134C, strain PPH21, active compounds read low 1 | locus YDL185W, strain tfp1, active compounds read low 1.01 | locus YDL192W, strain arf1, active compounds read low 1.01 | locus YDR001C, strain nth1, active compounds read low 0.977 | locus YDR069C, strain doa4, active compounds read low 0.983 | locus YDR101C, strain arx1, active compounds read low 1.01 | locus YDR137W, strain rgp1, active compounds read low 1.01 | locus YDR150W, strain NUM1, active compounds read low 1.01 | locus YDR159W, strain sac3, active compounds read low 0.995 | locus YDR162C, strain NBP2, active compounds read low 1.01 | locus YDR195W, strain ref2 0.991 | locus YDR297W, strain sur2, active compounds read low 0.972 | locus YDR318W, strain mcm21, active compounds read low 1.01 | locus YDR334W, strain swr1, active compounds read low 0.952 | locus YDR335W, strain msn5, active compounds read low 0.977 | locus YDR388W, active compounds read low 1.01 | locus YDR392W, strain spt3, active compounds read low 1 | locus YDR502C, strain sam2, active compounds read low 1.01 | locus YEL003W, strain gim4, active compounds read low 0.969 | locus YEL037C, strain rad23, active compounds read low 0.981 | locus YEL061C, strain CIN8 (second series), active compounds read low 0.98 | locus YEL061C, strain CIN8, active compounds read low 1.01 | locus YER015W, strain faa2, active compounds read low 0.98 | locus YER016W, strain bim1, active compounds read low 0.979 | locus YER110C, active compounds read low 1 | locus YER111C, strain swi4, active compounds read low 0.965 | locus YER155C, strain BEM2 (second series), active compounds read low 0.975 | locus YER155C, strain BEM2, active compounds read low 1.01 | locus YER167W, strain BCK2, active compounds read low 1.01 | locus YFR010W, strain ubp6, active compounds read low 0.98 | locus YGL078C, strain dbp3, active compounds read low 1.01 | locus YGL086W, strain mad1, active compounds read low 1.01 | locus YGL167C, strain pmr1, active compounds read low 0.978 | locus YGL173C, strain kem1, active compounds read low 0.99 | locus YGL227W, strain vid30, active compounds read low 0.974 | locus YGL240W, strain doc1, active compounds read low 0.965 | locus YGL248W, strain PDE1, active compounds read low 1 | locus YGL253W, strain hxk2, active compounds read low 0.987 | locus YGR078C, strain PAC10, active compounds read low 1.01 | locus YGR135W, strain pre9, active compounds read low 1.01 | locus YGR229C, strain SMI1, active compounds read low 1.02 | locus YGR252W, strain gcn5, active compounds read low 1.09 | locus YHR013C, strain ard1, active compounds read low 1.02 | locus YHR027C, strain rpn1, active compounds read low 0.977 | locus YHR030C, strain SLT2, active compounds read low 1.02 and 0.941 | locus YHR079C, strain IRE1 (second series), active compounds read low 1.01 | locus YHR079C, strain IRE1, active compounds read low 0.965 | locus YHR094C, strain hxt1, active compounds read low 1.01 | locus YHR129C, strain ARP1, active compounds read low 1.01 | locus YHR142W, strain chs7, active compounds read low 0.976 | locus YHR200W, strain rpn10, active compounds read low 1.01 | locus YIL066C, strain RNR3, active compounds read low 1.04 | locus YIL073C, strain SPO22, active compounds read low 1.03 | locus YIL125W, strain kgd1, active compounds read low 1.01 | locus YIR030C, strain dcg1, active compounds read low 1.02 | locus YJL092W, strain hpr5, active compounds read low 0.976 | locus YJL095W, strain BCK1 (second series), active compounds read low 0.997 | locus YJL095W, strain BCK1, active compounds read low 0.999 and 0.941 | locus YJL115W, strain asf1, active compounds read low 0.959 | locus YJL129C, strain trk1, active compounds read low 0.976 | locus YJL134W, strain LCB3, active compounds read low 1.01 | locus YJL154C, strain vps35, active compounds read low 0.978 | locus YJL164C, strain tpk1, active compounds read low 0.996 | locus YJL166W, strain qcr8, active compounds read low 0.978 | locus YJL168C, strain set2, active compounds read low 1.01 | locus YJL187C, strain SWE1 (second series), active compounds read low 1.01 | locus YJL187C, strain SWE1, active compounds read low 0.988 | locus YJR043C, strain POL32, active compounds read low 1.02 | locus YJR066W, strain TOR1, active compounds read low 0.936
